Screens (PubChem BioAssay)
AHR act: activates the human aryl hydrocarbon receptor; AID 2796; AHR-responsive luciferase reporter cells, luminescence; 2.5% of 320,000 active; activation, % at 5 µM; in the data active = activation above about 47%;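 note: 0% = vehicle wells and 100% = reference agonist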
HSF-1 act: increases HSF-1 driven luciferase reporter signal. NIH3T3-HGL HSF-1 luciferase reporter, MG132, 8 h; 100% = twice DMSO control signal. 1.7% of 300,000 active. activation, % at 9 µM;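 active = mean replicate activation of at least 50% with a set share of replicates each reaching 50%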;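 note: 0% = median of the neutral control wells and 100% = twice that signal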
GAA850 FXN act: frataxin GAA850 promoter activation | HEK293 lucGAA850 FXN promoter luciferase reporter, 24 h; percent of 10 µM SAHA response | activation, % at 6 µM | 0.56% of 360,000 active | AID 540364;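 active = activation above the average of all compounds screened plus 3 SD, cutoff fixed separately per campaign, cut at about 7.5% in these data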;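 note: 0% = DMSO wells and 100% = 10 µM SAHA wells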
HSF1 inh: HSF1 inhibition | 0.77% of 300,000 active | activity change, negative = inhibition, % at 7.5 µM (by protocol) | NIH3T3-HGL HSE-luciferase, MG132-induced, luminescence 8 h; active compounds read low;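 active = more than half of replicate wells show activity change below -50%, luminescence cut by over half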;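 note: luciferase reports HSF-1 transcriptional activity via heat shock element; 0% = median of DMSO wells and -100% = zero luminescence signal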
DAX1 inh: inhibits human nuclear receptor DAX1. P51843. HEK293 Gal4-DAX1 luciferase reporter, luminescence. inhibition, % at 6.75 µM. 0.99% of 340,000 active. AID 504766;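 active = inhibition above the mean over all tested compounds plus 3 SD, cut at about 4.2% in these data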;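 note: 0% = DAX1-transfected cells with DMSO and 100% = empty-vector control cells with DMSO; inhibition shows as a rise in luminescence from relieved DAX1 repression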
Target sequence (P51843 207-470 limits assumed): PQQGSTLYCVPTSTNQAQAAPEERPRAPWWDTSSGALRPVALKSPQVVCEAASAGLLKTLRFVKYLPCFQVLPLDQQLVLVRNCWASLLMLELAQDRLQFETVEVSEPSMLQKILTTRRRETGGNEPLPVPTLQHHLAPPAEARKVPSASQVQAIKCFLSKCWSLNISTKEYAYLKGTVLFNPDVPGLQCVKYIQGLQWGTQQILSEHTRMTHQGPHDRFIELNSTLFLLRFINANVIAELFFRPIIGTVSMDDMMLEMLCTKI
GAA30 counter: counter-screen for GAA850 frataxin promoter activators: GAA30 promoter activation | AID 588350 | shares compounds with GAA850 FXN act | HEK293 lucGAA30 FXN promoter luciferase, 24 h; DMSO = 0%, 5 µM ipriflavone = 100% | 66% of 1,900 active | activation, % at 6 µM;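 active = mean activation above the mean of solvent-only control wells plus 3 SD, cut at about 22% in these data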;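 note: counterscreen of GAA850 promoter hits where activity marks nonselective or luminescence artifacts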
GAA850 confirm: confirmation of GAA850 frataxin (FXN) promoter activators; shares compounds with GAA850 FXN act; HEK293 lucGAA850 FXN promoter luciferase reporter, 24 h; 100% = activation by SAHA; 86% of 1,900 active; activation, % at 6 µM;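 active = mean activation above a set limit taken from the primary screen, cut at about 8% in these data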;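 note: 0% = DMSO wells and 100% = 10 µM SAHA wells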
* marks the source's active call; other numbers are inactive results; x = no result shown. A selection: hits, their analogues and other compounds. The true share with any hit is near 5.4%.

SMILES	AHR act	HSF-1 act	GAA850 FXN act	HSF1 inh	DAX1 inh	GAA30 counter	GAA850 confirm
CCN(CC)c1ccc(NC(=O)c2ccc3c(c2)OCO3)c(C)c1	2	16	0	-3	0	x	x
O=C1CCCN1CCCNc1ncnc2c1cnn2-c1ccc(Cl)cc1	7	3	15*	8	0	76*	33*
CCOC(=O)c1sc(-c2ccccc2)cc1N	7	-41	8.9*	-30	2	87*	23*
C=CCNC(=S)NNC(=O)Cn1c(-c2ccccc2)cc(=O)n2ncnc12	2	-3	-1	1	1	x	x
CC/C(=C\C1CCCCC1)C(NP(=O)(c1ccccc1)c1ccccc1)c1ccccc1 (stereo unspecified)	2	11	13*	10	2	30*	19*
S=C(NCCC(c1ccccc1)c1ccccc1)Nc1ccccc1Cl	2	4	0	0	0	x	x
Cc1ccc(-c2nnc3c4ccccc4c(C)nn23)cc1S(=O)(=O)N1CCN(CCO)CC1	19	-2	7.6*	3	-2	32*	17*
Fc1ccc(CSc2ncnc3scc(-c4ccccc4)c23)cc1	2	8	8.9*	-2	1	22*	14*
CN(C)c1nc(C=C(C#N)C#N)c(Cl)n1-c1ccc(F)cc1	x	95*	11*	76	-2	-57	33*
Cc1cc(C)nc(SCc2csc(-c3ccccc3)n2)n1	-2	47	7.9*	24	3	115*	40*
COC(=O)N(C)C[C@@H]1OCc2ccccc2-c2c(n(C)c3ccccc23)C(=O)N([C@H](C)CO)C[C@@H]1C	x	x	16*	x	1	33*	14*
Cc1ccccc1OCC(O)CN1CCN(CCN2C(=O)c3cccc4cccc(c34)C2=O)CC1 (stereo unspecified)	-10	30	-1	14	-2	x	x
O=C(N/N=C/c1ccccn1)c1cccs1	5	48	5	28	4	x	x
CCOc1cc(/C=N/NC(=O)c2ccccc2-n2cccc2)ccc1O	8	x	-1	x	0	x	x
Cc1ccc(OCc2cc(C(=O)N3CC4C[C@@H]5CC3C[C@H](C4)C5)no2)cc1C	13	33	9.0*	31	2	97*	31*
CCCCC[C@H](O)/C=C/[C@@H]1[C@@H](C/C=C\CCCC(=O)OC)[C@@H](O)C[C@H]1O	1	-14	4	-1	-1	x	x
CC(C)(C)c1ccc(C(=O)NCC(=O)NCc2ccccn2)cc1	30	x	1	x	-1	x	x
CCC/C=C/c1ccc(CN2C(C(C)C)C(=O)N(Cc3cn(CC4CCCCC4)nn3)CCS2(=O)=O)cc1 (stereo unspecified)	x	x	7.9*	x	0	5	-1
Cc1cc(C)c(C#N)c(Nc2ccccc2)n1	28	2	2	-4	-1	x	x
Cc1cc(C)cc(-n2c(SCC(=O)NCc3ccc4c(c3)OCO4)nc3ccccc3c2=O)c1	3	14	8.6*	6	-1	18	7
COc1ccc(/C=N/NC(=O)c2ccc3c(c2)OCO3)cc1	13	2	3	-3	1	x	x
NC(=S)Nc1nccc(-c2cccs2)n1	26	34	8.3*	8	0	94*	37*
COc1ccc(S(=O)(=O)N2CCC(C(=O)N[C@@H](C)C(=O)NCc3ccccc3OC)CC2)cc1	0	34	1	30	1	x	x
CC1(C(=O)Nc2ccc(Cl)cc2)Cc2c(-c3ccc4c(c3)OCO4)ccnc2O1 (stereo unspecified)	x	x	-4	x	x	x	x
Cc1ccc(NC(=O)CSCC(=O)Nc2cc(C(F)(F)F)ccc2N2CCOCC2)cc1	2	8	11*	0	0	25*	11*
SMILES	AHR act	HSF-1 act	GAA850 FXN act	HSF1 inh	DAX1 inh	GAA30 counter	GAA850 confirm
O=C(CSc1ccc(-c2ccc(Br)cc2)nn1)NC1CCCC1	4	16	1	6	0	x	x
CNC(=S)Nc1ccc(-c2nc3ccc(C)cc3s2)cc1	-5	14	8.4*	1	1	114*	39*
Fc1ccc(-c2ccc(Nc3cccc(F)c3)nn2)cc1	-6	-19	8.3*	-7	1	93*	31*
CCn1cc(Br)c(C(=O)Nc2ccccc2C(=O)OC)n1	23	-11	4	-3	0	x	x
CC(C)(C)c1ccc(OCc2ccc(C(=O)N3CCOCC3)o2)cc1	17	58*	8.4*	21	-1	52*	24*
CC(C)(C)N1C(=O)[C@H]2[C@@H](c3ccc(Br)cc3)N3C(=O)N(c4cccc(Br)c4)C(=O)[C@@]3(Cc3ccccc3)[C@H]2C1=O	-1	0	15*	3	-1	14	11*
COCCNc1nnc(SC(C)C(=O)Nc2ccc(-c3nc4ccc(C)cc4s3)cc2)s1 (stereo unspecified)	6	4	8.8*	-2	0	74*	29*
CC(=O)Oc1ccc(C(=O)Nc2cccc(C(=O)Nc3ccccc3C(=O)O)c2)cc1	x	-2	3	-4	1	x	x
S=C(Nc1ccc(Cl)cc1)NC1CCCCC1	-3	28	0	10	1	x	x
COc1cc(CNc2ccc3[nH]c(=O)[nH]c3c2)ccc1OCc1ccccc1Cl	1	43	7.9*	8	-2	36*	20*
CC(=O)Nc1ccc(S(=O)(=O)Nc2ccc(Cc3ccncc3)cc2)cc1	-1	-11	0	-11	-2	x	x
CCOC(=O)C1(Cc2ccccc2C(F)(F)F)CCN(C2CCN(C(C)C)CC2)CC1	2	x	1	x	1	x	x
CC(=O)Nc1cccc(OCC(=O)Nc2sccc2C(N)=O)c1	25	18	9.8*	11	2	109*	36*
COc1ccccc1-c1oc2ccccc2c1C#CC1(O)CCCCC1	4	x	1	x	2	x	x
Oc1ccc2ccccc2c1CNc1ccccn1	17	-5	0	-3	0	x	x
O=C(Oc1ccccc1N1C(=O)C2CC=CCC2C1=O)c1ccc(Br)cc1 (stereo unspecified)	27	1	1	0	0	x	x
CCn1c2ccccc2c2cc(NC(=O)c3coc(=O)c(Br)c3)ccc21	41	-2	0	-3	x	x	x
Cc1nc(C(=O)N2CCCC(Nc3ccc(C)c(C)c3)C2)cs1 (stereo unspecified)	x	1	2	-5	0	x	x
COc1ccccc1/C=C\C=N\NC(=O)c1ccco1	14	21	3	19	0	x	x
Cc1onc(-c2ccccc2Cl)c1C(=O)N(C)Cc1ccccc1	x	0	0	1	1	x	x
